Inconclusive results are not listed. A call without a number means that no potency is given here. Activity calls are given as the source filed them. The call rests on the fitted dose curve; in most records, active means well fitted curve in the direction sought with a large enough effect in the repeat runs; inconclusive means weak or mixed curves; inactive means no such curve, though single readings can be large; an effect the other way counts as inactive or inconclusive.
Legend:
[1] = molecular target: Cytochrome P450 2D6 (Homo sapiens) (UniProt P10635); assay: Cytochrome P450 Family 2 Subfamily D Member 6 (CYP2D6) small molecule antagonists: luciferase reporter qHTS assay (AID 1671196); further: nearly all actives have a fitted effect of over 50% in size
In short: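 Test chemicals meet CYP2D6 plus proluciferin substrate (10 min, RT); NADPH regenerating solution then drives turnover for 1 h. Detection reagent halts the reaction; luminescence measured after 20 min.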

[2] = molecular target: Cytochrome P450 2C19 (Homo sapiens) (UniProt P33261); assay: Cytochrome P450 Family 2 Subfamily C Member 19 (CYP2C19) small molecule antagonists: luciferase reporter qHTS assay (AID 1671197); further: nearly all actives have a fitted effect of over 65% in size
In short: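 Luminescent readout of CYP2C19 activity: luciferin product detected 20 min after adding detection reagent. Before that, compound and enzyme-substrate mix preincubated 10 min at room temperature; NADPH-regenerating system started a 1 h, 37C reaction. Ketoconazole as positive control.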

[3] = molecular target: Cytochrome P450 1A2 (Homo sapiens) (UniProt P05177); assay: Cytochrome P450 Family 1 Subfamily A Member 2 (CYP1A2) small molecule antagonists: luciferase reporter qHTS assay (AID 1671199); further: nearly all actives have a fitted effect of over 50% in size
In short: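 Steps: enzyme-substrate mix dispensed; test compounds and furafylline control pinned in; 10 min room temperature; NADPH regeneration solution added, 1 h; reaction stopped with luciferin detection reagent; luminescence read after 20 min.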

[4] = molecular target: Voltage-gated inwardly rectifying potassium channel KCNH2 (Homo sapiens) (UniProt Q12809); assay: Human Ether-a-go-go-Related Gene (hERG) channel small molecule antagonists: fluorescence cell-based qHTS assay (AID 1671200); further: nearly all actives have a fitted effect of over 50% in size
In short: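 Cell line hERG-U2OS; dye FluxOR II, 1 h RT dark; Tl+ stimulus; ex 480/em 540 nm, read each second for 2 min.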

[5] = molecular target: Cytochrome P450 3A4 (Homo sapiens) (UniProt P08684); assay: Cytochrome P450 Family 3 Subfamily A Member 4 (CYP3A4) small molecule antagonists: luciferase reporter qHTS assay (AID 1671201); further: nearly all actives have a fitted effect of over 50% in size
In short: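 Room-temperature assay throughout: 10 min compound–enzyme/substrate preincubation, 1 h reaction after NADPH regeneration solution, 20 min detection. Luciferin formed from proluciferin substrate is quantified by luminescence.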

[6] = molecular target: Cytochrome P450 2C9 (Homo sapiens) (UniProt P11712); assay: Cytochrome P450 Family 2 Subfamily C Member 9 (CYP2C9) small molecule antagonists: luciferase reporter qHTS assay (AID 1671198); further: nearly all actives have a fitted effect of over 50% in size
In short: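 Enzyme-substrate mix preincubated with compound 10 min at room temperature; reaction started with NADPH regeneration solution, 1 h 37C. Luminescent luciferin product read after 20 min detection reagent.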
Potency means the concentration at half of the fitted maximal effect.

Cytochrome P450 2D6 (Homo sapiens), sequence (P10635 whole entry, looked up): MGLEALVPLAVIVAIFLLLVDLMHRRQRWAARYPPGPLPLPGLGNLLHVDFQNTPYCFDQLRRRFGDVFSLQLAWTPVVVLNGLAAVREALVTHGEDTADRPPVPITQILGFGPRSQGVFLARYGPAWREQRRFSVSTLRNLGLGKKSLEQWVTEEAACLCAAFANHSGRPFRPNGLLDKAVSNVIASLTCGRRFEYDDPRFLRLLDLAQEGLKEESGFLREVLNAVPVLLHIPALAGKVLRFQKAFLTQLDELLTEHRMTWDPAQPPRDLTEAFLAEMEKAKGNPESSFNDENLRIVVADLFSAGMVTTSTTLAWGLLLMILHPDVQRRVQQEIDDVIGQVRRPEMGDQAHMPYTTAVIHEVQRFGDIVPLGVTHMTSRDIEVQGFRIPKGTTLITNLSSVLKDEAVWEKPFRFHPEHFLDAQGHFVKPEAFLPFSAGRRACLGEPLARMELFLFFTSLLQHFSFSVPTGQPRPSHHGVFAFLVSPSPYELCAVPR
Cytochrome P450 2C9 (Homo sapiens), sequence (P11712 whole entry, looked up): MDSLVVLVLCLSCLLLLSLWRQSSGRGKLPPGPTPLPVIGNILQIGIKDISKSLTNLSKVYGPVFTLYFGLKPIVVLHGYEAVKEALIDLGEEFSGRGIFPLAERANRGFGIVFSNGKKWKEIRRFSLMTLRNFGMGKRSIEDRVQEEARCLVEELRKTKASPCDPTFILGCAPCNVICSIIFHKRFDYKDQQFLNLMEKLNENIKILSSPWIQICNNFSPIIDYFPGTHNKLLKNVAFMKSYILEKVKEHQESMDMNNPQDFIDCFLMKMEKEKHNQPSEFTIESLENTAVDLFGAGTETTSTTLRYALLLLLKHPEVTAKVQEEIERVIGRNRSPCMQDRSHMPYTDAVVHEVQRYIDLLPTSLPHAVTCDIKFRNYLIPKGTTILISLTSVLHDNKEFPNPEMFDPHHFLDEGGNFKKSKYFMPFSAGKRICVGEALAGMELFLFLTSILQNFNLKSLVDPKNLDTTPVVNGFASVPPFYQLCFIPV
Cytochrome P450 1A2 (Homo sapiens), sequence (P05177 whole entry, looked up): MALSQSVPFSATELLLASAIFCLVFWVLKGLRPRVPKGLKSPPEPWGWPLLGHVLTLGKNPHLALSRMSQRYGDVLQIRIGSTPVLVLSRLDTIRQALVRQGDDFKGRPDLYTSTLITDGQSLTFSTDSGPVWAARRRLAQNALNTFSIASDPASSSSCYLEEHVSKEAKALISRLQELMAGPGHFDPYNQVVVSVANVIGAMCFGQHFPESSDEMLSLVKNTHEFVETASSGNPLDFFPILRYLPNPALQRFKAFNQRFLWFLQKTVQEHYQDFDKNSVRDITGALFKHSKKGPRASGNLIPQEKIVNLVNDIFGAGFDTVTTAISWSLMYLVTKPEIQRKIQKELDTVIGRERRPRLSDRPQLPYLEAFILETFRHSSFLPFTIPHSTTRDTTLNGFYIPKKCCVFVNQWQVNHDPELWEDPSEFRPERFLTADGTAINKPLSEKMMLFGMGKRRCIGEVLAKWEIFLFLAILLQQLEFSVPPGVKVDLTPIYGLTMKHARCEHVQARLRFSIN
Cytochrome P450 3A4 (Homo sapiens), sequence (P08684 whole entry, looked up): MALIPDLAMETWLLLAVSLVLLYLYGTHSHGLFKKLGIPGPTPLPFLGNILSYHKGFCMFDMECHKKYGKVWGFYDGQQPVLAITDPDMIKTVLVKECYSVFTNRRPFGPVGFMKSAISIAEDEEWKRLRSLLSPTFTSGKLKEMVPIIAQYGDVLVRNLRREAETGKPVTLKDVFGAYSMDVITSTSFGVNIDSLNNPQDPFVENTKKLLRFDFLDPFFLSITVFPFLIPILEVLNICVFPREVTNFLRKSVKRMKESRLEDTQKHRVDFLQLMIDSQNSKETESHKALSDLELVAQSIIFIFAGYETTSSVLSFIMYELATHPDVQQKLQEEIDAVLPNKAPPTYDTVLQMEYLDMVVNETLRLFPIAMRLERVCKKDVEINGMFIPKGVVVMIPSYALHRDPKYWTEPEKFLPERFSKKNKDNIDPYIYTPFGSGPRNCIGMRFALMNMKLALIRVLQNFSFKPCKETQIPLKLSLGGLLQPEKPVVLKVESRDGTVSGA
Cytochrome P450 2C19 (Homo sapiens), sequence (P33261 whole entry, looked up): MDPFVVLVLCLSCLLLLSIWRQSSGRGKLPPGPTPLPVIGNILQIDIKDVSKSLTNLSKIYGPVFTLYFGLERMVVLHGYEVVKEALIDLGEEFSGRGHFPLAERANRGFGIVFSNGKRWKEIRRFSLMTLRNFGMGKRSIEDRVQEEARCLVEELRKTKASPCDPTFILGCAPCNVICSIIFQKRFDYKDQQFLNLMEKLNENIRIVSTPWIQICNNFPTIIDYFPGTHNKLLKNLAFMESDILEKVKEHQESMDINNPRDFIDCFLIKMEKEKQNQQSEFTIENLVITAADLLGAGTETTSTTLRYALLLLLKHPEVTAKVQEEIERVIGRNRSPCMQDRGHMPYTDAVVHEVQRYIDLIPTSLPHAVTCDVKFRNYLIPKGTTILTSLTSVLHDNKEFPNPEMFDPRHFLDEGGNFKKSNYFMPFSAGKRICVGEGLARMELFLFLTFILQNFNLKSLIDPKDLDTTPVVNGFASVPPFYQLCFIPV
Voltage-gated inwardly rectifying potassium channel KCNH2 (Homo sapiens), sequence (Q12809 whole entry, looked up): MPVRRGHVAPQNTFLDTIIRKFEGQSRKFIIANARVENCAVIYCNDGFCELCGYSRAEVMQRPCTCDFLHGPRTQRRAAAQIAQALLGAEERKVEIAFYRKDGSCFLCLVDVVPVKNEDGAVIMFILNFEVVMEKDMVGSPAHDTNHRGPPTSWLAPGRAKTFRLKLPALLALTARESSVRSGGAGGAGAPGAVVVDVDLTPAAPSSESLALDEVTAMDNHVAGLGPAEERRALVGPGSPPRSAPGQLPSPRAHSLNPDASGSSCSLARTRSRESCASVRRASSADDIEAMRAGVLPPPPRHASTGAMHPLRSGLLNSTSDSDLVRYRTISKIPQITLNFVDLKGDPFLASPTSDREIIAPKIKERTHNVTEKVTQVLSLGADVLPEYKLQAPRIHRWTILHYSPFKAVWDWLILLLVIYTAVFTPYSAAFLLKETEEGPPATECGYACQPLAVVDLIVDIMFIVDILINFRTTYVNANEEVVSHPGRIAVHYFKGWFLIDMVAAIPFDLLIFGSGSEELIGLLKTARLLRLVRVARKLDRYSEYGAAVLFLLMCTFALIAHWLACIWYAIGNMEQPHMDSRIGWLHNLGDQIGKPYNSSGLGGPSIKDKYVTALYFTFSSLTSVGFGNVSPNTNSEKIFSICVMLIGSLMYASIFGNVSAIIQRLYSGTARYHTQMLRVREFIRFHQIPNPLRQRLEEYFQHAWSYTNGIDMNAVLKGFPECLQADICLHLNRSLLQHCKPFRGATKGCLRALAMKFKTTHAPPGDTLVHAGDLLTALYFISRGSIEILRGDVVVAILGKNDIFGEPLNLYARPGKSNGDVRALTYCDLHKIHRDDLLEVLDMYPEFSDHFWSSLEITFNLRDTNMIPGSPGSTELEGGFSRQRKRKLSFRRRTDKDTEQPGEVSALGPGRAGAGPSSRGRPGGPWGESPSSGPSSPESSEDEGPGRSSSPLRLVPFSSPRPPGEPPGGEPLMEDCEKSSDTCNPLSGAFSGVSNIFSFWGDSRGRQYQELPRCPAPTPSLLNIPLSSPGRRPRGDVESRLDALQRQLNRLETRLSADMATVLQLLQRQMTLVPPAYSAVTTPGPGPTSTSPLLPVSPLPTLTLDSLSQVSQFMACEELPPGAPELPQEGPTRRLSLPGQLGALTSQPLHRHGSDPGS

| SMILES | Potency [1] | Potency [2] | Potency [3] | Potency [4] | Potency [5] | Potency [6] |
| --- | --- | --- | --- | --- | --- | --- |
| CC(=O)S[C@H](C(=O)N[C@H]1Cc2ccccc2[C@H]2CCC[C@@H](C(=O)O)N2C1=O)C(C)C | inactive | inactive | inactive | inactive | inactive | – |
| O=C(O)COCC(=O)O | inactive | inactive | inactive | inactive | inactive | – |
| CCc1cnc(C(=O)O)c(C(=O)O)c1 | inactive | inactive | inactive | inactive | inactive | – |
| O=C(c1ccc(Cl)cc1)c1ccc(Cl)cc1 | inactive | 1 µM (active) | – | inactive | inactive | – |
| CCCCCCCCCCCC(=O)OCC | inactive | inactive | inactive | inactive | inactive | – |
| Cc1ccc(S(=O)(=O)NC(=O)NC2CCCC2)cc1 | inactive | inactive | inactive | inactive | inactive | – |
| COC(=O)C(C)(C)C | inactive | 32.2 µM (active) | 40.5 µM (active) | inactive | inactive | – |
| CC(=O)OCC(=O)[C@@]1(O)CC[C@H]2[C@@H]3CCC4=CC(=O)C=C[C@]4(C)[C@@]3(F)[C@@H](O)C[C@@]21C | inactive | inactive | inactive | inactive | – | – |
| CS(C)=O | inactive | inactive | inactive | inactive | inactive | – |
| CC(C)=CCC[C@H](C)CCO | inactive | 71 µM (active) | inactive | inactive | 63.3 µM (active) | – |
| C(/C=C/C=C/Nc1ccccc1)=Nc1ccccc1 | 71 µM (active) | inactive | – | inactive | – | – |
| Cc1c(N=C=O)cccc1N=C=O | inactive | 72.4 µM (active) | – | inactive | – | – |
| O=C1c2ccccc2C(=O)C1c1ccc2ccccc2n1 | inactive | 3.14 µM (active) | 2.22 µM (active) | inactive | 1.77 µM (active) | – |
| CC(CN=Cc1ccccc1O)N=Cc1ccccc1O (stereo not given) | 35.6 µM (active) | inactive | 20 µM (active) | inactive | inactive | – |
| CC(=O)Nc1ccn(C2COC(COC(=O)c3ccccc3)O2)c(=O)n1 (stereo not given) | inactive | inactive | 24.5 µM (active) | inactive | inactive | – |
| Nc1nc(Cl)nc2c1ncn2[C@H]1C[C@H](O)[C@@H](CO)O1 | inactive | inactive | 28.1 µM (active) | inactive | inactive | – |

| SMILES | Potency [1] | Potency [2] | Potency [3] | Potency [4] | Potency [5] | Potency [6] |
| --- | --- | --- | --- | --- | --- | --- |
| Cc1c(Nc2ncccc2C(=O)O)cccc1C(F)(F)F | inactive | inactive | – | inactive | inactive | – |
| CNc1ccccc1 | inactive | 31.7 µM (active) | inactive | inactive | inactive | – |
| C[C@]12CCC(=O)C=C1[C@@H]1C[C@@H]1[C@H]1[C@@H]3[C@@H]4C[C@@H]4[C@@]4(CCC(=O)O4)[C@@]3(C)CC[C@@H]12 | inactive | 0.871 µM (active) | inactive | inactive | inactive | – |
| O=C(O)c1ccccc1-n1cc(C(=O)O)c(=O)c2cc(Nc3c(F)cc(F)cc3Cl)c(Cl)cc21 | inactive | inactive | inactive | inactive | inactive | – |
| CCCc1nc(C)c2c(=O)[nH]c(-c3cc(S(=O)(=O)N4CCN(CC)CC4)ccc3OCC)nn12 | inactive | inactive | inactive | inactive | – | – |
| C=C(C)C(=O)OCCCCCCCCCCOC(=O)C(=C)C | 35.6 µM (active) | inactive | 44.8 µM (active) | – | inactive | – |
| SCCOCCOCCS | inactive | 10 µM (active) | – | inactive | 17.8 µM (active) | 35.6 µM (active) |
| CCC(C(=O)O)c1ccc(N2Cc3ccccc3C2=O)cc1 (stereo not given) | 15.5 µM (active) | 21.9 µM (active) | – | inactive | inactive | – |
| O=C(Nc1ccccc1)c1cc([N+](=O)[O-])ccc1Cl | – | 22.4 µM (active) | 7.96 µM (active) | inactive | 35.6 µM (active) | 31.7 µM (active) |
| O=c1[nH][nH]c2ccccc12 | inactive | 81.2 µM (active) | – | inactive | 32.3 µM (active) | – |
| CC(C)=CCC/C(C)=C/C=N/O | 35.6 µM (active) | – | 39.9 µM (active) | inactive | 28.3 µM (active) | 39.9 µM (active) |
| O=C1c2ccccc2C(=O)C1c1ccc2cc(S(=O)(=O)O)cc(S(=O)(=O)O)c2n1 | inactive | – | 43.2 µM (active) | inactive | inactive | – |
| CC(C)Cc1nccs1 | 12.9 µM (active) | 40.7 µM (active) | – | inactive | inactive | – |
| Cc1nc2sccn2c(=O)c1CCN1CCC(=C(c2ccc(F)cc2)c2ccc(F)cc2)CC1 | 15.5 µM (active) | – | inactive | 0.213 µM (active) | inactive | – |
| CCCCCCCCCCCCSC#N | inactive | – | 7.96 µM (active) | inactive | inactive | – |

— PubChem BioAssay (Tox21)
